Hit rate of the full screen: of about 16,000 compounds, about 4,000 (25%) were called active. Another 26% or so got no clear call; they are omitted. These entries were drawn from the full list. Values without a mark were called inactive. Calls come from the whole dose curve; as a rule, active = well fitted curve in the direction sought with a large enough effect; inconclusive = small, poorly fitted or top-dose-only effect, or effect the other way; inactive = no such curve, though single readings can be large or run the other way.

For orientation: AC50 means the midpoint of the concentration-response curve, whichever way the signal moves.
% is set by controls: 0 for no effect and ±100 for the full control effect.

Sequence of Cytochrome P450 2C9 (Homo sapiens) (P11712 whole entry, looked up): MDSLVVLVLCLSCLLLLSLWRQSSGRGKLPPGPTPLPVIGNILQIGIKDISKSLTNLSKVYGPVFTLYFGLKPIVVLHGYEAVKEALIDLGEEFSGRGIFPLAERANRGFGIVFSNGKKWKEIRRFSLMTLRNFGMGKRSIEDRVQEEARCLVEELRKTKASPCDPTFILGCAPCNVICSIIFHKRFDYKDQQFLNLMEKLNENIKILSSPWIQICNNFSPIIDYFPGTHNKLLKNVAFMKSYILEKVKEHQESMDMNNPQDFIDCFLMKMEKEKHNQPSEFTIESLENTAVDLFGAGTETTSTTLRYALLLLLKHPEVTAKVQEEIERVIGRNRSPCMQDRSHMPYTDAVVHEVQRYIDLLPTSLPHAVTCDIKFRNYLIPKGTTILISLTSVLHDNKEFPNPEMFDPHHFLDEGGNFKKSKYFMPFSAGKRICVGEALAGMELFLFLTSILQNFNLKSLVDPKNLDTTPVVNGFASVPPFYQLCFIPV

This assay addresses Cytochrome P450 2C9 (Homo sapiens) (UniProt P11712). Nature of the assay: Cytochrome panel assay with activity outcomes. Conditions: recombinant CYP, pro-luciferin dealkylation, luminescence, p450-cyp2c9; series mostly up to 57.1 µM.
Consider `c1ccc(CN(CC2=NCCN2)c2ccccc2)cc1`, for which the AC50 entry was “inactive”. For the compound `CN(C)C(=O)c1ccc(-c2nccc(NCc3ccccc3)n2)cc1`, the activity, negative = inhibition was -14% [at 2.29 µM]. Consider `O=c1[nH]c(=S)c2[nH]c(=O)n(-c3ccccc3)c2[nH]1`, for which the activity, negative = inhibition is -16.7% [at 11.4 µM]. Regarding `O=C(Nc1ccc2ccccc2c1)[C@H]1C[C@@H]1[C@H](NP(=O)(c1ccccc1)c1ccccc1)c1ccccc1`, the AC50 is 3.16 µM (active). With `Cn1cc(-c2nc3cncnc3n(Cc3ccc(F)cc3)c2=O)c2ccccc21`, the AC50 entry was “inactive”. The same measure, in the same setting: under `COc1cnc(-c2ccccn2)nc1Oc1ccc(Cl)c2ccccc12` stands 12.6 µM (active); under `NCc1ccccc1CC(=O)N[C@@H]1C(=O)N2C(C(=O)O)=C(CSc3nnnn3CC(=O)O)CS[C@@H]12`, “inactive”. For the compound `CS(=O)(=O)c1ccccc1COC(=O)Nc1ccc(Cl)cc1`, the AC50 entry is “inactive”.

In the case of `CC(C)CN=C(N)N=C(N)N`, the activity, negative = inhibition was -6.17% [at 11.4 µM]. As for `CCc1c(C(=O)O)[nH]c2ccc(Br)cc12`, the half-maximal activity concentration (AC50) was 15.8 µM (active). Take `N=C(N)SCCCN`: the activity, negative = inhibition was 7.79% [at 11.4 µM].

Turning to `c1ccc(CCSc2nccn2-c2ccccc2)cc1`, the AC50 is 15.8 µM (active).

Take `Cc1ccccc1S(=O)(=O)c1c(C)cc(-c2ccccc2)[nH]c1=O`: the concentration at half-maximal activity (AC50) is 22.4 µM (active). On the same count and under the same terms, under `CN=C1N[C@H](c2ccccc2)N(c2ccccc2)S1` stands “inactive”. As to `O=C(c1cnccn1)N1CCC2(CCCN(c3ncccn3)C2)CC1`, the AC50 entry was “inactive”.

As for `COc1cccc(Nc2ncc3ncc(=O)n(CCC#N)c3n2)c1`, the AC50 result is “inactive”.

Take `O=C(CCCCC(=O)Nc1c(I)cc(I)c(C(=O)O)c1I)Nc1c(I)cc(I)c(C(=O)O)c1I`: the activity, negative = inhibition was -4.35% [at 25.6 µM]. Consider `O=C1c2ccccc2C(=O)N1CCCCN(C(=O)c1cccc([N+](=O)[O-])c1)c1ccc(Cl)cc1`, for which the half-maximal activity concentration (AC50) was 7.08 µM (active). `CC(=O)c1cnc2c(C(=O)O)cnn2c1C`: the AC50 entry is “inactive”.

Consider `CCN(CC)CCNC(=O)c1cc(S(C)(=O)=O)ccc1OC`, for which the AC50 result is “inactive”. Still for that read-out and setting: the same measure for `CC(Cc1ccccc1)C(=O)NCc1ccccn1` (configuration not stated): “inactive”; for `COc1cc(OC)c(C2C(C(=O)O)c3ccccc3C(=O)N2C)cc1OC` (configuration not stated): “inactive”. On the same count and under the same terms, under `O=c1c(-c2ccccc2)nc2cncnc2n1-c1ccccc1` stands 15.8 µM (active). On to `COc1cccc(C2=CC(c3ccccc3)n3nnnc3N2)c1` (configuration not stated), for which the half-maximal activity concentration (AC50) is 0.501 µM (active). For `COc1ccccc1-c1nc(NCCNC(C)=O)c2ccccc2n1`, the activity, negative = inhibition was 3.78% [at 2.29 µM]. Still for that read-out and setting: the same measure for `Cc1ccc2nc(CC(=O)c3ccc4ccccc4c3)c(=O)[nH]c2c1`: -7.8% [at 11.4 µM]. For the compound `CN(C)C(=O)c1ccc(-c2ccc3ncnc(N4CCNCC4)c3c2)cc1`, the activity, negative = inhibition is 6.81% [at 2.29 µM]. Consider `C/C(=N\OC(=O)NC1CCCCC1)c1sc(-c2ccccc2)nc1C`, for which the AC50 was 11.2 µM (active). As for `N#CCCn1c(=O)c(-c2ccc(F)cc2)nc2cnc(OCc3ccccc3)nc21`, the AC50 entry is “inactive”.

`O=C(O)c1ccccc1C(=O)NNc1ccc(Cl)cc1`: the AC50 result is “inactive”. The same measure, in the same setting: under `CON/C=C(\C=Nc1ccccc1)c1ncc(C(F)(F)F)cc1Cl` stands 7.94 µM (active); under `CCOc1cc(CNCCCN2CCOCC2)cc(Br)c1OCC(=O)Nc1cccc(C(F)(F)F)c1`, “inactive”.

As for `Cc1cnc(CNc2nc(-c3ccccc3Cl)nc3ccccc23)cn1`, the activity, negative = inhibition was 7.89% [at 2.29 µM].

As to `COc1ccc(-c2cc(C(F)(F)F)n3nc(C(=O)N4CCCCC4)cc3n2)cc1`, the half-maximal activity concentration (AC50) is 25.1 µM (active). As to `Cc1cc(Cl)ccc1OC(C)C(=O)Nc1ccc(S(=O)(=O)Nc2cnc3ccccc3n2)cc1` (configuration not stated), the AC50 was 0.631 µM (active).

As to `C[C@](N)(COP(=O)(O)O)C(=O)O`, the AC50 result is “inactive”. Still for that read-out and setting: under `COc1ccccc1N1CCN(c2nc(-c3ccccc3)cc(C(F)(F)F)n2)CC1` stands 5.62 µM (active). For `COC(=O)[C@@]1(Cc2ccccc2)[C@H]2c3cc(C(=O)N4CCCC4)n(Cc4cccc5ccccc45)c3C[C@H]2CN1C(=O)c1ccccc1`, the AC50 is 0.251 µM (active).

With `COC(=O)[C@@H]1[C@@H]2C[C@H]3c4[nH]c5ccccc5c4CCN3C[C@@H]2CC[C@@H]1OS(=O)(=O)O`, the activity, negative = inhibition was 7.13% [at 11.4 µM].

Take `O=C(CN1CCN(CC(=O)Nc2ccccc2Cl)CC1)Nc1ccc2c(c1)OCCO2`: the AC50 is 4.47 µM (active). Turning to `COc1cccc(-c2cncnc2NCCN2CCOCC2)c1`, the activity, negative = inhibition is 1.81% [at 2.29 µM].

With `COc1ccc2[nH]cc(CCNc3ncncc3-c3ccc(N(C)C)cc3)c2c1`, the AC50 is 0.501 µM (active).

`COc1ccc(O[C@H]2C=C[C@@H](c3ccccc3)O[C@H]2CO/N=C(/C)CCC(=O)OC[C@@H]2O[C@H](c3ccccc3)C=C[C@@H]2Oc2ccc(OC)cc2)cc1`: the activity, negative = inhibition is -3.16% [at 11.4 µM]. Take `C[C@@H](C(=O)NCc1cccc2ccccc12)[C@H]1C[C@]1(C)[C@H](NC(=O)OCc1ccccc1)c1ccccc1`: the half-maximal activity concentration (AC50) was 3.16 µM (active). Turning to `CC1CCN(C(=O)CN(C)S(=O)(=O)c2cccc3nsnc23)CC1`, the AC50 entry is “inactive”. Consider `COCCNc1ncnc2ccc(-c3ccc(N(C)C)cc3)cc12`, for which the activity, negative = inhibition is -3.32% [at 2.29 µM]. Still for that read-out and setting: under `C#CCSc1n[nH]c(-c2ccco2)n1` stands 0.366% [at 11.4 µM]. On to `c1cn(-c2ncnc3ccc(-c4ccoc4)cc23)cn1`, for which the activity, negative = inhibition was -25.3% [at 2.29 µM].

Regarding `CNCCNS(=O)(=O)c1cccc2cnccc12`, the AC50 entry was “inactive”. The same measure, in the same setting: the same measure for `O=c1[nH][nH]c(C(F)(F)F)c1C=Nc1ccccc1`: “inactive”; for `Cc1ccc(S(=O)(=O)/N=C(/Nc2c(C)n(C)n(-c3ccccc3)c2=O)c2ccc(Cl)cc2)cc1`: 11.2 µM (active).

For the compound `N#Cc1cccc(NC(=O)N2CCC3(CC2)CCN(C(=O)c2ccco2)CC3)c1`, the AC50 result is “inactive”. As to `COc1ccccc1CNc1ncncc1-c1ccccc1C(F)(F)F`, the activity, negative = inhibition is -18.6% [at 2.29 µM].

As for `CC(C)NC(=O)N1CC2(CCN(C(=O)c3ccncc3)CC2)C1`, the AC50 result was “inactive”. `O=C(N/N=C/C1C(c2ccccc2)C1(Cl)Cl)c1cccc(Br)c1` (configuration not stated): the AC50 is 2 µM (active). Same read-out and setting: under `Cc1sc(N/N=C/c2cccnc2)nc1-c1ccccc1` stands 0.355 µM (active); under `COCCn1c(=O)c(-c2ccc(Cl)cc2)nc2cnc(Nc3ccccc3)nc21`, “inactive”. Take `O=C(O)CSSCC(=O)O`: the activity, negative = inhibition is 22.5% [at 11.4 µM]. In the case of `COc1ccccc1C(=O)N/C(=C/c1ccc(Br)cc1)C(=O)NCC(=O)O`, the AC50 is 15.8 µM (active). With `Nc1nc2ncc(CNc3ccc(C(=O)N[C@@H](CCC(=O)O)C(=O)O)cc3)nc2c(=O)[nH]1`, the AC50 entry was “inactive”. Same read-out and setting: under `COc1ccc(C(NC(=O)c2ccc(-c3ccccc3)cc2)c2ccccc2)cc1` (configuration not stated) stands “inactive”; under `COc1cccc(-c2ccc3ncnc(NCCc4c[nH]c5ccc(OC)cc45)c3c2)c1`, 0.398 µM (active).

For the origin of these results see PubChem BioAssay AID1851 (National Center for Advancing Translational Sciences (NCATS), 2009).
